Screening results from PubChem BioAssay.
ST2 inh: inhibitors of human ST2 (IL1RL1) binding to IL-33; AlphaLISA ST2-Fc/biotin-IL-33 interaction, 1 h; Q01638; inhibition, % for hits at 17 µM; actives 2.3% (n = 78,000); in the data active = inhibition above about 30%
Target sequence (Q01638 whole entry, looked up): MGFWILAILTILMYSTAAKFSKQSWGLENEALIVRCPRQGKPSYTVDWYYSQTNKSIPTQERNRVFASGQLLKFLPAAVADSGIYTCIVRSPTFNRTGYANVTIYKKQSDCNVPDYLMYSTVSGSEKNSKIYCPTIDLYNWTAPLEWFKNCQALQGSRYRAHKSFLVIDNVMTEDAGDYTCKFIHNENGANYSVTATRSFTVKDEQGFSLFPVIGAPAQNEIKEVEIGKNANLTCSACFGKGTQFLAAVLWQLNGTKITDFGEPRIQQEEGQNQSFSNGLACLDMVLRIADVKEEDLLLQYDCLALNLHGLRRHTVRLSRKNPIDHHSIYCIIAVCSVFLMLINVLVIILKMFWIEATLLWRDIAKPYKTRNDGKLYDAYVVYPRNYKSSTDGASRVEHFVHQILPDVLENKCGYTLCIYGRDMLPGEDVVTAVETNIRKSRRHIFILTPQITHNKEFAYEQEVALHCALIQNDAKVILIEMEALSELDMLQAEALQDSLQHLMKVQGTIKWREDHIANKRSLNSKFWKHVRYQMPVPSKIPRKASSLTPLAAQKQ
Starred values were filed as active, the others as inactive; i = inactive. This excerpt belongs to a sample that is enriched for hits.

SMILES | ST2 inh
O=S(=O)(Nc1ccc(S(=O)(=O)Nc2ccc(Cl)cc2)cc1)c1ccccc1 | i
[O-][n+]1c2ccccc2[n+]([O-])c2cc(O)ccc21 | 35%*
Cc1ccc(NC(=O)c2ccccc2C)c([N+](=O)[O-])c1 | i
CC(NC(=O)[C@H](CSCc1ccccc1)N1Cc2ccccc2C1=O)c1cccs1 (stereo not given in full) | i
O=C(c1ccc(O)cc1)c1c(O)cc(O)c([C@@H]2O[C@H](CO)[C@@H](O)[C@H](O)[C@H]2O)c1O | i
CCCc1nc2oc3c(-c4ccccc4)c(C(=O)O)c(C)nc3c2c2c1COC(C)(C)C2 | i
CCOc1ccccc1N1CCN(Cc2ccc(OC)cc2OC)CC1 | i
COCCC(=O)N[C@H]1CC[C@]2(C)CCC([C@H](C)C(=O)NCCN3CCOCC3)[C@H](O)[C@H]2[C@@H]1C (stereo not given in full) | i
COC(=O)c1cccc(N2C(=O)C3C4CC(C(Br)C4Br)C3C2=O)c1 (stereo not given) | i
N#CC1=C(N)Oc2n[nH]c(C(F)(F)F)c2C1c1ccccc1 (stereo not given) | i
CCn1cc(CN2CCC(N3CCCC3=O)CC2)c2ccccc21 | i
O=C1NC(=O)/C(=C\c2ccccc2OCc2ccccc2)S1 | i
O=c1/c(=C/c2cccnc2)sc2n1CN(c1cccc(C(F)(F)F)c1)CN=2 | i
Fc1cccc(-c2nnc3n2N=C(c2ccc(Cl)s2)CS3)c1 | 30%*
CC(=O)Nc1cccc(C(=O)O)c1 | i
COc1cc(C(c2ccc(C)o2)c2ccc(C)o2)c([N+](=O)[O-])cc1OC | 36%*
N#Cc1ccccc1NC(=O)COc1ccccc1 | i
COc1cccc(C(=O)N2CCN=C2SCc2ccc(Br)cc2)c1 | i
c1cncc(-c2cn(CC3CCCN(c4cnc5ccccc5n4)C3)nn2)c1 (stereo not given) | i
NC1=NCCN1c1ccccc1 | i
O=C(CCN1CCCO1)NCc1cccnc1Oc1ccc(F)cc1F | i
CSCc1noc(Cn2cnnc2)n1 | i
CCN1C(=Nc2cccnc2)SCC1(O)c1ccccc1 (stereo not given) | 33%*
O=C(Nc1cc2c(ccc3ccccc32)oc1=O)c1ccc(Cl)cc1 | i
CC(C)C[C@@H](N)C(=O)N(C)Cc1cc(-c2ccccc2)no1 | i
SMILES | ST2 inh
Cc1[nH]nc2c1C(c1c(F)cccc1F)C(C#N)=C(N)O2 (stereo not given) | 32%*
O=C(Nc1ccc(-c2cccc(F)c2)cc1)C1CCCN(C(=O)C2CCOCC2)C1 (stereo not given) | i
COc1ccc(OCCCN2CCCCCC2)cc1 | 43%*
Cc1ccc(/C=C(/C#N)c2nc(-c3ccc(Cl)c(Cl)c3)cs2)o1 | i
Cc1nn(C)cc1CN1CCOc2ccc(C3=Cc4ccccc4CC3)cc2C1 | i
CC(=O)Nc1ccc(OCc2ccccc2)cc1 | i
COc1ccccc1C1CN(CCNC(=O)Cc2cccs2)Cc2ccccc2O1 (stereo not given) | i
Cc1cc(C)n2nc3nc(N4CCCCC4)nc(-c4ccccc4)c3c2n1 | i
COc1cc2c(cc1OC)C(C(=O)Nc1cccc(Cl)c1)C(c1cccs1)N(C)C2=O (stereo not given) | i
O=C(Nc1ccc2nc(-c3ccco3)c(-c3ccco3)nc2c1)N1CCOCC1 | 36%*
O=C(Cc1cccs1)N1CCc2c(c(C(=O)N3CCOCC3)nn2CCCc2ccccc2)C1 | i
CCCN=C(NS(=O)(=O)c1ccc(C)cc1)c1ccc(F)cc1 | i
Nc1c(C(=O)Nc2cccc(C(F)(F)F)c2)sc2nc3c(cc12)CCCCC3 | 42%*
Cc1ccc(F)c(-c2ncccc2C(=O)N2CCCC2)c1 | i
Cc1ccc(-c2csc(Nc3ccc(F)cc3)n2)cc1 | i
Cc1ccc(-c2noc(CCC(=O)N(C)c3ccc(Br)cc3)n2)cc1 | i
O=C1CC2([N+](=O)[O-])CN(CCO)CC([N+](=O)[O-])(C1)C2 | i
CCn1c(C2CCN(C(=O)c3cccc(F)c3OC)CC2)n[nH]c1=O | i
COc1ccccc1-c1cc(C(F)(F)F)nc(S(C)(=O)=O)n1 | i
CN(C)c1nc2c(c(-c3ccccc3CN3CCOCC3)n1)CCCC2 | i
O=C(O)CN=C(NS(=O)(=O)c1ccccc1)c1ccccc1 | 38%*
Nc1nc(Sc2ccc(F)cc2)cc(N2CCOC(C(F)(F)F)C2)n1 (stereo not given) | i
O=[N+]([O-])c1ccc(CN2C[C@H](O)C[C@H]2c2nc(-c3ccc(OC(F)(F)F)cc3)no2)cc1 | i
COc1ccc(N=Cc2c(O)n(-c3ccccc3OC)c(=O)c3ccccc23)c(OC)c1 | 31%*
COc1cccc(NC(=O)O[C@@H]2CO[C@H]3[C@@H]2OC[C@@H]3Nc2nccc(-c3ccc(-c4ccccc4)cc3)n2)c1 | i
SMILES | ST2 inh
Cc1ccccc1-n1nc([N+](=O)[O-])c(=NCc2ccc3c(c2)OCO3)n1O | i
CCOC(=O)c1c(C)sc2c3c([nH]c12)CCCC3 | i
COc1ccc(N=Cc2cc3c(cc2O)OC(N)=C(C#N)C3c2cccc(F)c2)cc1 (stereo not given) | 33%*
O=C(Nc1nc(-c2ccccn2)cs1)c1ccc(Oc2ccccc2)cc1 | i
CC(=O)c1cccc(OCc2cc(C(=O)N3CCN(C4CCCC4)CC3)n[nH]2)c1 | i
COc1ccccc1NC1=CC(=NS(=O)(=O)c2ccc(Cl)cc2)c2ccccc2C1=O | 95%*
O=[N+]([O-])c1cccc(Cl)c1N1CCN(c2ccc([N+](=O)[O-])c3cccnc23)CC1 | i
CCCS(=O)(=O)c1c(S(=O)(=O)CCC)c2cnccn2c1C(=O)c1ccc(C)cc1C | i
NC(=NS(=O)(=O)c1cccs1)c1ccccc1 | i
Cc1ccc2c(c1)c1c(n2C)C(C(N)=O)CCC1 (stereo not given) | 32%*
COc1ccc(C2=N/C(=C\c3cc(OC)c(OC)c(OC)c3)C(=O)O2)cc1[N+](=O)[O-] | i
CNC(=O)c1cccc(-c2cc(NCc3cccnc3)nc3[nH]ccc23)c1 | i
CCSc1nnc(-c2cccnc2)n1Cc1ccccc1 | i
Cc1cccc(Cc2cnc(NC(=O)COc3ccccc3C)s2)c1 | i
N#C/C(=C\c1ccc(Cl)cc1)c1nc(-c2ccccc2)cs1 | 51%*
O=C(N1CCCCC1)[n+]1ccc(N2CCOCC2)cc1 | i
COc1ccccc1/C=C(\C#N)c1nc(-c2cccc([N+](=O)[O-])c2)cs1 | i
NC(=O)c1cc(-c2ccco2)nc2ccccc12 | i
c1cn(-c2ccc(-c3noc([C@@H]4CCCN4)n3)cn2)cn1 | i
CCC(=O)c1ccc(Br)cc1N | i
